According to PubChem BioAssay (Tox21):
“And” between values parts separate entries of the source, which are not always exact repeats. Equal entries are not always repeated. Inconclusive results are not listed. The source made the active and inactive calls. Unless noted, calls come from the whole dose curve; as a rule, active = well fitted curve in the direction sought with a large enough effect in the repeat runs; inconclusive = weak or mixed curves; inactive = no such curve, though single readings can be large; an effect the other way counts as inactive or inconclusive.

Experiments:
[1] = qHTS assay to identify small molecule antagonists of the peroxisome proliferator-activated receptor gamma (PPARg) signaling pathway - cell viability counter screen (AID 743194); conditions: Potency: co-treated with 50 nM rosiglitazone unless noted; note: nearly all actives have a fitted effect of over 55% in size; note: potency is the fitted concentration of half-maximal effect
Outline: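 PPARg-UAS-bla HEK293H cells were plated, rested 5 h at 37 C, then treated with compounds plus rosiglitazone (50 nM final) for 17 h at 37 C; viability was then read by CellTiter-Glo luminescence after 30 min at room temperature.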

[2] = qHTS assay for small molecule agonists of the antioxidant response element (ARE) signaling pathway - cell viability counter screen (AID 743203; calls by dose curve; note: nearly all actives have a fitted effect of over 55% in size; note: potency is the fitted concentration of half-maximal effect)
Outline: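 ARE-bla HepG2 cells were plated, rested 5 h at 37C/5% CO2, then exposed to compounds in DMSO for 16 h. Viability was read as CellTiter-Glo luminescence after 30 min at room temperature, in the same wells as the ARE screen.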

[3] = qHTS assay for small molecule activators of the heat shock response signaling pathway - cell viability counter screen (AID 743209); note: nearly all actives have a fitted effect of over 50% in size; note: potency is the fitted concentration of half-maximal effect
Outline: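 HSE-bla HeLa cells plated overnight, then exposed to Tox21 compounds (23 nL in DMSO) for 5 h at 37 C. After the bla reporter read, CellTiter-Glo was added in the same wells and luminescence read after 30 min at room temperature.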

[4] = qHTS assay to identify small molecule agonists of the peroxisome proliferator-activated receptor delta (PPARd) signaling pathway - cell viability counter screen (AID 743211); note: nearly all actives have a fitted effect of over 55% in size; note: potency is the fitted concentration of half-maximal effect
Outline: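 Tox21 library compounds, delivered in DMSO, were incubated 17 h with PPARd-bla HEK293H cells; cytotoxicity was taken from CellTiter-Glo luminescence read 30 min after reagent addition.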

[5] = target: Peroxisome proliferator-activated receptor delta (Homo sapiens) (UniProt Q03181); assay: qHTS assay to identify small molecule agonists of the peroxisome proliferator-activated receptor delta (PPARd) signaling pathway (AID 743212; calls by dose curve; note: potency is the fitted concentration of half-maximal effect)
Sequence of Peroxisome proliferator-activated receptor delta (Homo sapiens) (Q03181 whole entry, looked up): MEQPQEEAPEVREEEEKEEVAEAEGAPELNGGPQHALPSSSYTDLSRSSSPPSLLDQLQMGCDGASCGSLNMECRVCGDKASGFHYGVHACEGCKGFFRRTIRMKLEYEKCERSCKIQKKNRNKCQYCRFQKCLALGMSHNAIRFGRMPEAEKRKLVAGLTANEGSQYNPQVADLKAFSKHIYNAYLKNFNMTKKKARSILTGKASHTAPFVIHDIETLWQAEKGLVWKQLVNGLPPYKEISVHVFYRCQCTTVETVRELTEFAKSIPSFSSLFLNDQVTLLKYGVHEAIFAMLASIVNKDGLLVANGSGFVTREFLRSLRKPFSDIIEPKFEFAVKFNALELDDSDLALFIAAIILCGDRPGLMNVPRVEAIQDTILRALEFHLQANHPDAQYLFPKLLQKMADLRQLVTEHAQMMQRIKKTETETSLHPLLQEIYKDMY
Outline: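 A PPARd-bla HEK293H line with beta-lactamase under an Upstream Activator Sequence is treated with compounds at 37 C. Substrate loading for 2 h at room temperature precedes the fluorescence measurement.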

[6] = qHTS assay to identify small molecule antagonists of the peroxisome proliferator-activated receptor delta (PPARd) signaling pathway - cell viability counter screen (AID 743213); note: nearly all actives have a fitted effect of over 50% in size; note: potency is the fitted concentration of half-maximal effect
Outline: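 PPARd-bla HEK293H cells (3000/well) got compound plus 300 nM L165041 agonist for 17 h at 37 C. Viability in the same wells came from CellTiter-Glo luminescence after 30 min at room temperature.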

[7] = qHTS assay to identify small molecule agonists of the farnesoid-X-receptor (FXR) signaling pathway - cell viability counter screen (AID 743218); note: nearly all actives have a fitted effect of over 45% in size; note: potency is the fitted concentration of half-maximal effect
Outline: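 FXR-UAS-bla HEK 293T cells exposed to compounds for 16 h at 37C. Cytotoxicity read in the same wells by CellTiter-Glo luminescence after 30 min at room temperature, following the beta-lactamase FRET read.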

[8] = qHTS assay to identify small molecule antagonists of the farnesoid-X-receptor (FXR) signaling pathway - cell viability counter screen (AID 743221; active = well fitted cell-killing curve with a large enough effect in the repeat runs, not every such curve was filed as active; note: nearly all actives have a fitted effect of over 50% in size; note: potency is the fitted concentration of half-maximal effect)
Outline: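 Cytotoxicity is taken from ATP luminescence (CellTiter-Glo, 30 min, room temperature) in FXR-bla HEK 293T cells previously incubated 16 h at 37 C with compound and chenodeoxycholic acid at 50 uM final.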

[9] = target: Aryl hydrocarbon receptor (Homo sapiens) (UniProt P35869); assay: qHTS assay to identify small molecule that activate the aryl hydrocarbon receptor (AhR) signaling pathway (AID 743085); note: nearly all actives have a fitted effect of over 15% in size; note: potency is the fitted concentration of half-maximal effect;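 for activation: HG2L7.5c1 human HepG2 liver cells with stably integrated DRE-driven firefly reporter; series mostly up to about 70 µM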
Sequence of Aryl hydrocarbon receptor (Homo sapiens) (P35869 whole entry, looked up): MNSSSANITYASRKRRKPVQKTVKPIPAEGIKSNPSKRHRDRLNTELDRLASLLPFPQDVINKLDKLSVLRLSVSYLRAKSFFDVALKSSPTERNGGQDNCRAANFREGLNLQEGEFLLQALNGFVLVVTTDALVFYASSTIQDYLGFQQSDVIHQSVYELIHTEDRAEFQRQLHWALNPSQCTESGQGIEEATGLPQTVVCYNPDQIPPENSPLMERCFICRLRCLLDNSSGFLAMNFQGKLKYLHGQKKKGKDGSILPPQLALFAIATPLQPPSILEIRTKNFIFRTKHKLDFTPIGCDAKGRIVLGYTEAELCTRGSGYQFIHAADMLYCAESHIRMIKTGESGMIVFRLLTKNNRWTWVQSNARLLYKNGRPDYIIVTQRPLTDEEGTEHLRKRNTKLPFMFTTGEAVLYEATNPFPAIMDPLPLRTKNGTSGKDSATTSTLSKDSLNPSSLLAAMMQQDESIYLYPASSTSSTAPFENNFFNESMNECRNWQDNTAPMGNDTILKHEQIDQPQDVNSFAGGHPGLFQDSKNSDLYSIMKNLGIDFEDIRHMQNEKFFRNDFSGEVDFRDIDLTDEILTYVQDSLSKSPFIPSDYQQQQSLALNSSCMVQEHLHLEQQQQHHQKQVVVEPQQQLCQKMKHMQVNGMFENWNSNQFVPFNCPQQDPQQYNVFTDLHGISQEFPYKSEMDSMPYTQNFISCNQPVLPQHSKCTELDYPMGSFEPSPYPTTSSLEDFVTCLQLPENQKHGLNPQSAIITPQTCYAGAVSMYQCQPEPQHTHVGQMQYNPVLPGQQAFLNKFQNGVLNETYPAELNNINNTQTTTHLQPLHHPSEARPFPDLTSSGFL
Outline: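 A multiplexed format paired cell viability (CellTiter-Fluor fluorescence) with AhR-dependent luciferase output (ONE-Glo luminescence) in the same wells of HepG2 DRE-luc cells after 24 h compound exposure at 37C.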

[10] = target: Vitamin D3 receptor (Homo sapiens) (UniProt P11473); assay: qHTS assay to identify small molecule agonists of the vitamin D receptor (VDR) signaling pathway (AID 743222; calls by dose curve)
Sequence of Vitamin D3 receptor (Homo sapiens) (P11473 whole entry, looked up): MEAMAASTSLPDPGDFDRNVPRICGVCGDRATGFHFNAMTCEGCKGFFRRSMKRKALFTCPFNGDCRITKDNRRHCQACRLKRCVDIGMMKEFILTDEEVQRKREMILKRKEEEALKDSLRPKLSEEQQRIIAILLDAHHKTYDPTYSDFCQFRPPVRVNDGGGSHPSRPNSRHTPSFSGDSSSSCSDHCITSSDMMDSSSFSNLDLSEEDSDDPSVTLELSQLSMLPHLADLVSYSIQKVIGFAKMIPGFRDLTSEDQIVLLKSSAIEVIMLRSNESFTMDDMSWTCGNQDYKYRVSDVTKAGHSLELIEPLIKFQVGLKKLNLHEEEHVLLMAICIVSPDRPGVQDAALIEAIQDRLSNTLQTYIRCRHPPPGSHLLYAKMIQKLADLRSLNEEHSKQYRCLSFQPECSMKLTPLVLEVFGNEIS
Outline: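 VDR-bla cells plated 4 h at 37 C, then exposed to compounds for 16 h at 37 C. Beta-lactamase reporter activity measured by fluorescence after 2 h room-temperature loading with LiveBLAzer B/G FRET substrate.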

[11] = target: Vitamin D3 receptor (Homo sapiens) (UniProt P11473); assay: qHTS assay to identify small molecule antagonists of the vitamin D receptor (VDR) signaling pathway (AID 743223; active = well fitted inhibition curve with a large enough effect in the signal ratio in the repeat runs, not every such curve was filed as active; the % refers to the signal ratio)
Outline: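 Quantitative HTS in VDR-bla reporter cells stimulated with 1alpha,25-dihydroxyvitamin D3, 3 nM final. Compound exposure 16 h, 37C, 5% CO2. Read-out: beta-lactamase FRET substrate fluorescence, 2 h RT.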

[12] = qHTS assay for small molecule activators of the heat shock response signaling pathway (AID 743210; active = well fitted activation curve with a large enough effect in the signal ratio in the repeat runs, with a control signal flat, not every such curve was filed as active; the % refers to the signal ratio; note: potency is the fitted concentration of half-maximal effect;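 for activation: HeLa cells with beta-lactamase reporter driven by heat shock elements; series mostly up to about 63 µM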)
Outline: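 Reporter gene assay: HeLa cells stably bearing an HSE-bla construct, compound treatment 5 h at 37 C, LiveBLAzer substrate 2.5 h at RT, fluorescence intensity.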

[13] = qHTS assay to identify small molecule that activate the aryl hydrocarbon receptor (AhR) signaling pathway - cell viability counter screen (AID 743086); note: nearly all actives have a fitted effect of over 45% in size; note: potency is the fitted concentration of half-maximal effect;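 for viability change, negative = cytotoxic: HepG2 liver cells carrying the AhR DRE luciferase reporter; series mostly up to about 70 µM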
Outline: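 HepG2-AhR-luc (HG2L7.5c1) cells, 4000/well, were preincubated 5 h at 37C, exposed to compound in qHTS format for 24 hr at 37C, then given CellTiter-Fluor for 30 min; viability was read as fluorescence in the reporter wells.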

[14] = target: Peroxisome proliferator-activated receptor gamma (Homo sapiens) (UniProt P37231); assay: qHTS assay to identify small molecule agonists of the peroxisome proliferator-activated receptor gamma (PPARg) signaling pathway (AID 743094; active = well fitted activation curve with a large enough effect in the signal ratio in the repeat runs, not every such curve was filed as active; the % refers to the signal ratio)
Sequence of Peroxisome proliferator-activated receptor gamma (Homo sapiens) (P37231 whole entry, looked up): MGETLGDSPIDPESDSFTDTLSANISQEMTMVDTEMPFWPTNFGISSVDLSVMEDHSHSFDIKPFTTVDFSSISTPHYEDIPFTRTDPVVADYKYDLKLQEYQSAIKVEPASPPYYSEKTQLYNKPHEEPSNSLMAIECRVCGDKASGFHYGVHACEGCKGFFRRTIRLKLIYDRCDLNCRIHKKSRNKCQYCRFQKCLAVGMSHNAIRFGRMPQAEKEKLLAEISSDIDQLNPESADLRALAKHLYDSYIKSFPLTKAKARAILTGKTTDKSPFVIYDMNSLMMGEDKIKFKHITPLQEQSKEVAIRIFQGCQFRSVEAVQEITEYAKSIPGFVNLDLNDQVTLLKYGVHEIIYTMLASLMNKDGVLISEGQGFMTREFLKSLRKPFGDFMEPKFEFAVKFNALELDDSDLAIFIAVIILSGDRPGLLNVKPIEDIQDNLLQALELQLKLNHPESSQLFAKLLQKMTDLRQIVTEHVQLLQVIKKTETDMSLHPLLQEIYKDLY
Outline: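 GeneBLAzer PPARg UAS-bla HEK293H cells were plated, rested 5 h, then exposed to compounds for 17 h at 37C. Beta-lactamase activity was read by LiveBLAzer B/G FRET substrate fluorescence after 1 h at room temperature.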

[15] = target: Peroxisome proliferator-activated receptor gamma (Homo sapiens) (UniProt P37231); assay: qHTS assay to identify small molecule antagonists of the peroxisome proliferator-activated receptor gamma (PPARg) signaling pathway (AID 743191; calls by dose curve; note: nearly all actives have a fitted effect of over 30% in size; note: potency is the fitted concentration of half-maximal effect; for ratio activity, negative = inhibition: series mostly up to about 63 µM)
Outline: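 GeneBLAzer PPARg UAS-bla HEK293H cells carrying a UAS-driven beta-lactamase reporter were plated at 3000 cells/well, preincubated 5 h at 37C, then given compound for 17 h at 37C; LiveBLAzer B/G FRET substrate was read after 1 h at room temperature.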

[16] = target: Peroxisome proliferator-activated receptor delta (Homo sapiens) (UniProt Q03181); assay: qHTS assay to identify small molecule antagonists of the peroxisome proliferator-activated receptor delta (PPARd) signaling pathway (AID 743215; active = well fitted inhibition curve with a large enough effect in the signal ratio in the repeat runs, not every such curve was filed as active; the % refers to the signal ratio;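 note: cells stimulated with agonist L165041 at 300 nM final during compound exposure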; note: potency is the fitted concentration of half-maximal effect; for ratio activity, negative = inhibition: series mostly up to about 62 µM)
Outline: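 PPARd-bla HEK293H cells (UAS-bla reporter) preincubated 5 h, then given compound plus 300 nM final L165041 agonist for 17 h at 37 C. Beta-lactamase activity read by LiveBLAzer B/G FRET substrate fluorescence after 2 h at room temperature.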

[17] = qHTS assay for small molecule agonists of the antioxidant response element (ARE) signaling pathway (AID 743202; active = well fitted activation curve with a large enough effect in the signal ratio in the repeat runs, not every such curve was filed as active; the % refers to the signal ratio; note: potency is the fitted concentration of half-maximal effect)
Outline: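 Compounds delivered in DMSO to ARE-bla HepG2 cells (2,000 cells/well, pre-incubated 5 h) and left 16 h at 37 C. LiveBLAzer B/G FRET substrate then added for 2 h at RT before fluorescence reading.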

[18] = target: Bile acid receptor (Homo sapiens) (UniProt Q96RI1); assay: qHTS assay to identify small molecule antagonists of the farnesoid-X-receptor (FXR) signaling pathway (AID 743217; active = well fitted inhibition curve with a large enough effect in the signal ratio in the repeat runs, not every such curve was filed as active; the % refers to the signal ratio)
Sequence of Bile acid receptor (Homo sapiens) (Q96RI1 whole entry, looked up): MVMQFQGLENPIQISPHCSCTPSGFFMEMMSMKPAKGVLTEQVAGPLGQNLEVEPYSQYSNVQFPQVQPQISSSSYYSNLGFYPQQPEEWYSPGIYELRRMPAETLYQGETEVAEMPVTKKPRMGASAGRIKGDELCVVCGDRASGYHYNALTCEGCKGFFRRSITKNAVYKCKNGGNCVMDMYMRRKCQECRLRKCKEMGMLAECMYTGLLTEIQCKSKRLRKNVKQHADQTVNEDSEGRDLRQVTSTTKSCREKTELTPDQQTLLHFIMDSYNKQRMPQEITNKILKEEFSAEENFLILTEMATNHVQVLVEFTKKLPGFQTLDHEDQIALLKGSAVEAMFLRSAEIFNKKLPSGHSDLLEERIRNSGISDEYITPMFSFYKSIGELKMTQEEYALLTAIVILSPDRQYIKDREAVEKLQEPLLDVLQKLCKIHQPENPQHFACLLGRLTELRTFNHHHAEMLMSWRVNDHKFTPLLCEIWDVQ
Outline: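 FXR-UAS-bla HEK 293T cells (beta-lactamase reporter) given compound plus chenodeoxycholic acid (50 uM final), 16 h at 37C. LiveBLAzer B/G FRET substrate added for 2 h at room temperature; fluorescence read.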

[19] = target: Bile acid receptor (Homo sapiens) (UniProt Q96RI1); assay: qHTS assay to identify small molecule agonists of the farnesoid-X-receptor (FXR) signaling pathway (AID 743220; active = well fitted activation curve with a large enough effect in the signal ratio in the repeat runs, not every such curve was filed as active; the % refers to the signal ratio)
Outline: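 Beta-lactamase reporter under UAS control in GeneBLAzer FXR HEK 293T cells (5000/well) measured with LiveBLAzer FRET substrate after 2 h at room temperature. Compound exposure lasted 16 h at 37C.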
% is set by controls: 0 for no effect and ±100 for the full control effect.

Cc1ccc([N+](=O)[O-])[c]2c1[O][Hg]2
active: Potency [1] 2.98 µM | Potency [2] 4.22 µM | Potency [3] 5.31 µM | Potency [4] 1.88 µM | Potency [5] 29.8 µM | Potency [6] 5.96 µM | Potency [7] 2.37 µM | Potency [8] 1.19 µM

FC(F)C(F)(F)OCC(Cn1cncn1)c1ccc(Cl)cc1Cl (stereo not given)
active: Potency [9] 6.82 µM
inactive: Potency [1] | Potency [2] | Potency [3] | Potency [5] | Potency [7] | Potency [10] | Potency [11]

CN1CCc2cc3c(cc2C1O)OCO3 (stereo not given)
inactive: Potency [9] | Potency [1] | Potency [2] | Potency [3] | Potency [4] | Potency [7] | Potency [8]
active: Potency [12] 39.1 µM

S=C=NCCc1ccccc1
inactive: Potency [13] | Potency [14] | Potency [15] | Potency [1] | Potency [5] | Potency [6] | Potency [16] | Potency [11]
active: Potency [3] 55.1 µM

CC(Cc1ccc(OCC(=O)O)cc1)NCC(O)c1csc(C(F)(F)F)n1 (stereo not given)
inactive: Potency [9] | Potency [14] | Potency [15] | Potency [1] | Potency [17] | Potency [2] | Potency [3] | Potency [6] | Potency [7] | Potency [8] | Potency [10] | Potency [11]

CC(=O)[O-].CC(=O)[O-].CC(=O)[O-].[Cr+3]
inactive: Potency [9] | Potency [13] | Potency [1] | Potency [2] | Potency [3] | Potency [4] | Potency [6] | Potency [7] | Potency [8]

CN1C2CCC(C)(C)C1CC(OC(=O)C(O)(c1cccs1)c1cccs1)C2 (stereo not given)
inactive: Potency [1] | Potency [17] | Potency [2] | Potency [12] | Potency [4] | Potency [6] | Potency [16] | Potency [18] | Potency [7] | Potency [19] | Potency [10] | Potency [11]

O=C(CCCCl)c1ccc(F)cc1
inactive: Potency [15] | Potency [1] | Potency [17] | Potency [2] | Potency [3] | Potency [6] | Potency [7] | Potency [8]

CSSC
inactive: Potency [13] | Potency [17] | Potency [2] | Potency [3] | Potency [12] | Potency [4] | Potency [5] | Potency [6] | Potency [16] | Potency [7] | Potency [8] | Potency [10] | Potency [11]

CN1C(=O)[C@@H](NC(=O)c2cc3ccccc3[nH]2)N=C(c2ccccc2)c2ccccc21
inactive: Potency [13] | Potency [1] | Potency [2] | Potency [3] | Potency [4] | Potency [6] | Potency [7] | Potency [8] | Potency [10] | Potency [11]

Clc1c(Cl)c(Cl)c(Cl)c(Cl)c1Cl
inactive: viability change, negative = cytotoxic [13] 3.05% [at 8.47 µM] | activity change, negative = cytotoxicity [1] -5.6% [at 5.95 µM, co-treated with 50 nM rosiglitazone] | activation [17] -2.23% [at 8.36 µM] | viability change, negative = cytotoxic [2] 3.6% [at 8.36 µM] | activity change, negative = cytotoxicity [3] -0.0057% [at 5.95 µM] | activity change, negative = cytotoxicity [4] 0.119% [at 5.95 µM] | viability change, negative = cytotoxic [6] 0.753% [at 6.26 µM] | ratio activity, negative = inhibition [16] -0.823% [at 6.26 µM] | viability change, negative = cytotoxic [7] 24.1% [at 5.95 µM] | activity change, negative = cytotoxicity [8] 10.7% [at 5.95 µM] | activation [10] -0.148% [at 6.01 µM] | activity change, negative = inhibition [11] 0.227% [at 6.95 µM]

CCC(OC(C)=O)C(CC(C)NC)(c1ccccc1)c1ccccc1 (stereo not given)
inactive: Potency [9] | Potency [3] | Potency [19] | Potency [10]
active: Potency [13] 69.2 µM | Potency [2] 77.6 µM | Potency [4] 15.5 µM | Potency [6] 30.9 µM | Potency [7] 61.6 µM | Potency [8] 69.2 µM

CC(Cc1ccccc1)N(C)Cc1ccco1 (stereo not given)
inactive: Potency [15] | Potency [1] | Potency [17] | Potency [2] | Potency [3] | Potency [4] | Potency [5] | Potency [6] | Potency [16] | Potency [18] | Potency [7] | Potency [8] | Potency [10] | Potency [11]

C#CCC1=C(C)C(OC(=O)C2C(C=C(C)C)C2(C)C)CC1=O (stereo not given)
inactive: Potency [9] | Potency [13] | Potency [1] | Potency [2] | Potency [3] | Potency [6] | Potency [16] | Potency [7] | Potency [8] | Potency [10]

c1ccc(N=NNc2ccccc2)cc1
inactive: Potency [1] | Potency [2] | Potency [3] | Potency [12] | Potency [16] | Potency [7] | Potency [8]
active: Potency [9] 10 µM and 34.4 µM | Potency [17] 9.69 µM | Potency [4] 56.8 µM

CCOP(=O)(OCC)Oc1nc(Cl)c(Cl)cc1Cl
inactive: Potency [14] | Potency [3] | Potency [10]
active: Potency [15] 1.37 µM | Potency [4] 38.7 µM | Potency [16] 12.2 µM

CC[C@]1(O)CC[C@H]2[C@@H]3CCC4=CCCC[C@@H]4[C@H]3CC[C@@]21C
inactive: Potency [9] | Potency [14] | Potency [15] | Potency [1] | Potency [17] | Potency [2] | Potency [3] | Potency [5] | Potency [6] | Potency [16] | Potency [7] | Potency [19] | Potency [8] | Potency [10]

Nc1c(Cl)c(Cl)c(Cl)c(Cl)c1Cl
inactive: Potency [13] | Potency [2] | Potency [12] | Potency [4] | Potency [8]
active: Potency [9] 50.5 µM

Nc1nc(N)c(N)c(N)n1
inactive: Potency [13] | Potency [15] | Potency [1] | Potency [17] | Potency [2] | Potency [3] | Potency [12] | Potency [6] | Potency [7] | Potency [8] | Potency [11]

O=[N+]([O-])C(Br)Br
inactive: Potency [9] | Potency [13] | Potency [3] | Potency [12] | Potency [6] | Potency [16] | Potency [7] | Potency [8] | Potency [10]
active: Potency [2] 61.3 µM
